{"source": "PubChem BioAssay (NCATS)", "key": {"[1]": {"assay": "qHTS drug screen for cell cycle checkpoint inhibitors in PARPi-resistant BRCA-mutant ovarian cancer cell lines. (AID 1963452); note: potency is the fitted concentration of half-maximal effect", "conditions": "PEO1/OlaR viability, CellTiter-Glo luminescence, 96 h; for Z-AUC: stronger effect = lower value", "summary_of_the_method": "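PEO1, PEO4 and PEO1/OlaR ovarian cancer cells, 600 per well, exposed 96 h at 37C to a dilution series. Viability read by CellTiter-Glo luminescence, normalized to DMSO and empty wells; activity summarized as Z-AUC.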"}, "[2]": {"assay": "qHTS for inhibitors of Rabies Virus screened against the NCATS CANVASS Library (AID 1347402); note: series mostly up to about 46 µM; 0% is about no effect"}, "[3]": {"conditions": "measured here: PEO1 parental Z-AUC"}}, "note": "Records with an inconclusive call do not appear. Active and inactive are the calls of the source. Calls come from the whole dose curve. Starred links: 1 amine or outer side, 2 acyl side, 3 side chain; linkers in the order of their positions; H or OH if unused. Positions of bridges follow the written chain, without caps; N, C: chain ends. Non-standard residues stand in square brackets, D forms with d. Residues, ends and D or L forms follow the SMILES beside them. ξ: configuration not given here. Phe(3R-OH) = O=C([C@@H](N[*:1])[C@H](O[*:3])c1ccccc1)[*:2]; NMeTrp(4-OMe) = CN[C@@H](Cc1c[nH]c2cccc(OC)c12)C(=O)O; ξThr(3R)(O-yl) = C[C@@H](O[*:3])C(N[*:1])C(=O)[*:2]; NMeThr(3ξ) = CN[C@H](C(=O)O)C(C)O; NMeL = CN[C@@H](CC(C)C)C(=O)O; NMeV = CN[C@H](C(=O)O)C(C)C; ξIle = CC[C@H](C)C(N)C(=O)O; ξV = CC(C)C(N)C(=O)O"}
{"smiles": "CC(C)[C@]12O[C@H]1[C@@H]1O[C@@]13[C@@]1(C)CCC4=C(COC4=O)[C@@H]1C[C@@H]1O[C@@]13C2=O", "values": [{"measurement": "Z-AUC", "setting": "[1]", "result": "-1.63 (inactive)"}, {"measurement": "Z-AUC", "setting": "[1]; [3]", "result": -0.566}, {"measurement": "Z-AUC", "setting": "[1]; measured here: PEO4 Z-AUC", "result": -1.17}]}
{"smiles": "CN1C(=O)[C@@H](NC(=O)[C@H](CCC(F)(F)F)[C@H](CCC(F)(F)F)C(N)=O)N=C(c2ccccc2)c2ccccc21", "values": [{"measurement": "Z-AUC", "setting": "[1]", "result": "-0.603 (inactive)"}, {"measurement": "Z-AUC", "setting": "[1]; [3]", "result": 0.158}, {"measurement": "Z-AUC", "setting": "[1]; measured here: PEO4 Z-AUC", "result": -0.105}]}
{"smiles": "COC12C(COC(N)=O)C3=C(C(=O)C(C)=C(N)C3=O)N1CC1C2N1C", "note": "(stereo not drawn)", "values": [{"measurement": "Z-AUC", "setting": "[1]", "result": "-0.24 (inactive)"}, {"measurement": "Z-AUC", "setting": "[1]; [3]", "result": 0.0826}, {"measurement": "Z-AUC", "setting": "[1]; measured here: PEO4 Z-AUC", "result": -0.134}]}
{"smiles": "CC(=O)N[C@H](C)c1nc(/C=C/C=C/C(=O)CC2CC(=O)CC[C@]2(C)O)cs1", "note": "(stereo partly drawn)", "values": [{"measurement": "outcome", "setting": "[2]", "result": "inactive"}]}
{"smiles": "C=C1[C@H]2CC[C@@]3(C=CC(=O)[C@@](C)(CCC(=O)Nc4c(O)ccc(C(=O)O)c4O)C3C2)[C@H]1O", "note": "(stereo partly drawn)", "values": [{"measurement": "outcome", "setting": "[2]", "result": "inactive"}]}
{"smiles": "C[C@@]12OC(=O)[C@]1([C@@H](O)[C@@H]1C=CCCC1)NC(=O)[C@@H]2CCCl", "values": [{"measurement": "Z-AUC", "setting": "[1]", "result": "-0.972 (inactive)"}, {"measurement": "Z-AUC", "setting": "[1]; [3]", "result": -1.61}, {"measurement": "Z-AUC", "setting": "[1]; measured here: PEO4 Z-AUC", "result": -1.64}]}
{"smiles": "C/C=C(\\C)C(=O)N[C@@H](c1ccccc1)[C@@H](O)C(=O)O[C@H]1C[C@@]2(O)[C@@H](OC(=O)c3ccccc3)[C@@H]3[C@]4(OC(C)=O)CO[C@@H]4C[C@H](O)[C@@]3(C)C(=O)[C@H](OC(C)=O)C(=C1C)C2(C)C", "values": [{"measurement": "Z-AUC", "setting": "[1]", "result": "-2.81 (inactive)"}, {"measurement": "Z-AUC", "setting": "[1]; [3]", "result": -2.97}, {"measurement": "Z-AUC", "setting": "[1]; measured here: PEO4 Z-AUC", "result": -3.26}]}
{"smiles": "CC[C@H](C)C(NC(=O)[C@@H](NC)C(C)C)C(=O)NC1C(=O)N(C)[C@@H](C(C)O)C(=O)N[C@@H](C(C)C)C(=O)N(C)[C@@H](CC(C)C)C(=O)NC(C(C)C)C(=O)N(C)[C@@H](C(C)C)C(=O)N(C)[C@@H](Cc2c[nH]c3cccc(OC)c23)C(=O)N[C@@H](C(C)C)C(=O)N[C@@H]([C@H](O)c2ccccc2)C(=O)N[C@@H](C(C)C)C(=O)O[C@@H]1C", "note": "(stereo partly drawn) (H-[NMeV][ξIle][ξThr(3R)(O-yl)][NMeThr(3ξ)]V[NMeL][ξV][NMeV][NMeTrp(4-OMe)]V[Phe(3R-OH)]V; ester 3-C)", "values": [{"measurement": "outcome", "setting": "[2]", "result": "inactive"}]}
{"smiles": "Cc1[nH]ncc1-c1cc2nc([C@@H]3CC4CCN3CC4)[nH]c(=O)c2s1", "values": [{"measurement": "Z-AUC", "setting": "[1]", "result": "0.732 (inactive)"}, {"measurement": "Z-AUC", "setting": "[1]; [3]", "result": 0.621}, {"measurement": "Z-AUC", "setting": "[1]; measured here: PEO4 Z-AUC", "result": 0.645}]}
{"smiles": "CCCCCCC(C)(C)c1cc(O)c2c(c1)OC(C)(C)C1CC=C(CO)C[C@H]21", "note": "(stereo partly drawn)", "values": [{"measurement": "Z-AUC", "setting": "[1]", "result": "1.02 (inactive)"}, {"measurement": "Z-AUC", "setting": "[1]; [3]", "result": 0.553}, {"measurement": "Z-AUC", "setting": "[1]; measured here: PEO4 Z-AUC", "result": 0.644}]}
{"smiles": "CC(=O)O[C@@]12CO[C@@H]1C[C@H](O)[C@@]1(C)C(=O)[C@H](O)C3=C(C)[C@@H](O)C[C@@](O)([C@@H](OC(=O)c4ccccc4)[C@H]21)C3(C)C", "values": [{"measurement": "Z-AUC", "setting": "[1]", "result": "1.05 (inactive)"}, {"measurement": "Z-AUC", "setting": "[1]; [3]", "result": 0.322}, {"measurement": "Z-AUC", "setting": "[1]; measured here: PEO4 Z-AUC", "result": 0.492}]}
{"smiles": "C=C1C[C@@]23C=CC(=O)[C@@](C)(CCC(=O)Nc4c(O)ccc(C(=O)O)c4O)C2C[C@@H]1C(O)C3", "note": "(stereo partly drawn)", "values": [{"measurement": "outcome", "setting": "[2]", "result": "inactive"}]}
{"smiles": "COc1cc2cc(c1Cl)N(C)C(=O)C[C@H](OC(=O)C(C)C)[C@]1(C)O[C@@H]1[C@H](C)[C@@H]1C[C@@](O)(NC(=O)O1)[C@H](OC)/C=C/C=C(\\C)C2", "values": [{"measurement": "Potency", "setting": "[1]", "result": "549 nM (active)"}, {"measurement": "Z-AUC", "setting": "[1]; [3]", "result": -2.8}, {"measurement": "Z-AUC", "setting": "[1]; measured here: PEO4 Z-AUC", "result": -2.84}]}
{"smiles": "C[C@]12COC(=O)C[C@@H]1CC[C@@H]1[C@@H]2CC[C@@]2(C)[C@H]1CC[C@]2(C)O", "values": [{"measurement": "Z-AUC", "setting": "[1]", "result": "0.596 (inactive)"}, {"measurement": "Z-AUC", "setting": "[1]; [3]", "result": 0.611}, {"measurement": "Z-AUC", "setting": "[1]; measured here: PEO4 Z-AUC", "result": 0.327}]}
{"smiles": "CC1=C(C)C(=O)OC(C(C)C2(O)CCC3C4C5OC5C5(O)CC=CC(=O)C5(C)C4CCC32C)C1", "note": "(stereo not drawn)", "values": [{"measurement": "outcome", "setting": "[2]", "result": "inactive"}]}
{"smiles": "CC(=O)OC[C@H]1O[C@@H]([S-])[C@H](OC(C)=O)[C@@H](OC(C)=O)[C@@H]1OC(C)=O.CC[PH+](CC)CC.[Au]", "values": [{"measurement": "Z-AUC", "setting": "[1]", "result": "-0.477 (inactive)"}, {"measurement": "Z-AUC", "setting": "[1]; [3]", "result": -0.483}, {"measurement": "Z-AUC", "setting": "[1]; measured here: PEO4 Z-AUC", "result": -0.599}]}
{"smiles": "CC(C)(NC(=O)O[C@@H]1CN2CCC1CC2)c1csc(-c2ccc(F)cc2)n1", "values": [{"measurement": "Z-AUC", "setting": "[1]", "result": "1.16 (inactive)"}, {"measurement": "Z-AUC", "setting": "[1]; [3]", "result": 0.982}, {"measurement": "Z-AUC", "setting": "[1]; measured here: PEO4 Z-AUC", "result": 1.29}]}
{"smiles": "O=C(O)CNC(=O)C1C(=O)N(C2CCCCC2)C(=O)N(C2CCCCC2)C1=O", "values": [{"measurement": "Z-AUC", "setting": "[1]", "result": "0.43 (inactive)"}, {"measurement": "Z-AUC", "setting": "[1]; [3]", "result": 0.47}, {"measurement": "Z-AUC", "setting": "[1]; measured here: PEO4 Z-AUC", "result": 0.437}]}
{"smiles": "CO[C@H]1CCC(O[C@H]2C[C@H]([C@]3(C)CC[C@]4(C[C@H](O)[C@@H](C)[C@@H]([C@@H](C)/C=C(\\C)C(=O)[C@H](C)C[C@H](C)C(=O)O)O4)O3)O[C@]3(O[C@@H]([C@H]4O[C@@](O)(CO)[C@H](C)C[C@@H]4C)C[C@@H]3C)[C@@H]2C)O[C@@H]1C", "note": "(stereo partly drawn)", "values": [{"measurement": "Z-AUC", "setting": "[1]", "result": "-1.49 (inactive)"}, {"measurement": "Z-AUC", "setting": "[1]; [3]", "result": -1.68}, {"measurement": "Z-AUC", "setting": "[1]; measured here: PEO4 Z-AUC", "result": -1.99}]}
{"smiles": "N#CC(O[C@@H]1O[C@H](CO[C@@H]2O[C@H](CO)[C@@H](O)[C@H](O)[C@H]2O)[C@@H](O)[C@H](O)[C@H]1O)c1ccccc1", "note": "(stereo partly drawn)", "values": [{"measurement": "Z-AUC", "setting": "[1]", "result": "0.897 (inactive)"}, {"measurement": "Z-AUC", "setting": "[1]; [3]", "result": 0.644}, {"measurement": "Z-AUC", "setting": "[1]; measured here: PEO4 Z-AUC", "result": 0.881}]}
{"smiles": "COc1cc(C)[nH]c(=O)c1CNC(=O)c1c(C)n([C@H](C)C2CCN(CC(F)(F)F)CC2)c2ccccc12", "values": [{"measurement": "Z-AUC", "setting": "[1]", "result": "1.18 (inactive)"}, {"measurement": "Z-AUC", "setting": "[1]; [3]", "result": 0.708}, {"measurement": "Z-AUC", "setting": "[1]; measured here: PEO4 Z-AUC", "result": 0.343}]}
